In PubChem BioAssay AID1835 (Johns Hopkins Ion Channel Center, 2009) one finds activity increase over dofetilide control, less the hit threshold data, which are given here for 101 molecules.

Each structure is given as a SMILES string. The campaign covered roughly 2,400 compounds. About 750 (31%) were called active. The list shows a part of the results. Unmarked numbers belong to inactive results.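 Rule for the calls: active = median signal gain over dofetilide-blocked control wells reaching their mean plus 3 SD, so readout 1 at least 0; inactive = the rest.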

Voltage-gated inwardly rectifying potassium channel KCNH2 (Homo sapiens), sequence (Q12809 whole entry, looked up): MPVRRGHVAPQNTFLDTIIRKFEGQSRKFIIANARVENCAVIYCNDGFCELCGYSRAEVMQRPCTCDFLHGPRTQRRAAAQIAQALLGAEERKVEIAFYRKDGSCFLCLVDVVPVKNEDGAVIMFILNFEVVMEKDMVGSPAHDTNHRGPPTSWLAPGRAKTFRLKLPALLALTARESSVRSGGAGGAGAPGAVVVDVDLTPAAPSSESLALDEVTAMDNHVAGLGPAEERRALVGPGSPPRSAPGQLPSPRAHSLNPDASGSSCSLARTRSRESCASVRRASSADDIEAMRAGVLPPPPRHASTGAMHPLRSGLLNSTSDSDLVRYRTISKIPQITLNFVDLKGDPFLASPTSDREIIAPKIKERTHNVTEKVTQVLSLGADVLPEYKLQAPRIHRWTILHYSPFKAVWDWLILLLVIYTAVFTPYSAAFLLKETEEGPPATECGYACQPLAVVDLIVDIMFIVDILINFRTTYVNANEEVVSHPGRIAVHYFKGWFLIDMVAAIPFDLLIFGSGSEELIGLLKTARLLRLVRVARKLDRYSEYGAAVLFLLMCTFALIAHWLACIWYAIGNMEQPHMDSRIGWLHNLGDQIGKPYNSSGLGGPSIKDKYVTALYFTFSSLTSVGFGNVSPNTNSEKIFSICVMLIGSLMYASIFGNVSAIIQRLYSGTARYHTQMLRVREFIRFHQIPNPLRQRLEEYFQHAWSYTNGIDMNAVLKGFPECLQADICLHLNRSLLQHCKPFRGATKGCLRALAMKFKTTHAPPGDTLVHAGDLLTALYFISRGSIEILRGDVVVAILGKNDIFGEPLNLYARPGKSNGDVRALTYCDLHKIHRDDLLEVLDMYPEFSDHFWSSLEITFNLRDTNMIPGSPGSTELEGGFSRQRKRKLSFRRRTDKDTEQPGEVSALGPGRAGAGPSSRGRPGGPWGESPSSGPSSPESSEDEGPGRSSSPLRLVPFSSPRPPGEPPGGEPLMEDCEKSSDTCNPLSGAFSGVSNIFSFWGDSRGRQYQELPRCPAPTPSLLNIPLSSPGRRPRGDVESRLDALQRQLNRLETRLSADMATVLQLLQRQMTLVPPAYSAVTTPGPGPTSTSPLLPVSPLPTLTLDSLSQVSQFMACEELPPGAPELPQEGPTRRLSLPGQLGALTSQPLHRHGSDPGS

This assay addresses Voltage-gated inwardly rectifying potassium channel KCNH2 (Homo sapiens) (UniProt Q12809). As to the kind of experiment: hERG protection against dofetilide inhibition, confirmation, cell-based, thallium flux, duplicate retest, dofetilide IC70 (AID 1835). To be noted: hERG cell line, FluxOR thallium flux, dofetilide-blocked; at 10 µM; hits give high values. (In general: The hERG channel carries a current that helps repolarise heart muscle cells.)
For `COC(=O)c1sccc1NC(=S)N1CC(C)CC(C)C1` (stereo unspecified), the activity increase over dofetilide control, less the hit threshold is -15%.
With `CC(C)(C)c1ccccc1NC(=S)NC1CCCC1` the figure was -7%.
With `CCOc1ccc(C(C)NC(=S)NC2CCCCC2)cc1` (stereo unspecified) the figure was -9%.
With `Cc1cccnc1NC(=O)c1csnn1` the figure was -3%.
For the molecule `O=C(NC(=S)Nc1ccccc1F)c1ccc(Br)o1`, the activity increase over dofetilide control, less the hit threshold is 43% (active).
For `CCCn1c(O)c(N=NC(=O)c2ccco2)c2ccccc21` the value was 17% (active); for `O=C(COc1coc(CN2CCc3ccccc3C2)cc1=O)Nc1cccc(Cl)c1`, -17%; for `O=C(O)c1ccccc1NC(=O)C1CCN(S(=O)(=O)c2cccc3nsnc23)CC1`, -3%.
As for `CCc1ccc(/C=c2\s/c(=C\C(=O)C(C)(C)C)[nH]c2=O)cc1`, the activity increase over dofetilide control, less the hit threshold is -6%.
For `Cc1ccc(CCNC(=O)c2cccc(NC3=NC4CS(=O)(=O)CC4S3)c2)cc1` (stereo unspecified) the value was -4%.
For `COc1ccc(/C=C2/S/C(=N/N=C3\CC4CCC3(C)C4(C)C)NC2=O)cc1` (stereo unspecified) the value was 20% (active); for `COc1ccccc1-n1c(CCC(=O)O)ccc1-c1ccccc1`, -12%; for `COc1cc(NC(=O)c2ccc3c(c2)OCO3)ccc1NC(=O)c1cccs1`, -22%.
With `CC(NC(=O)c1ccc(Br)cc1)c1ccc2c(c1)CCCC2` (stereo unspecified) the figure was 12% (active); with `COc1cccc(C(=O)NNC(=O)C(=O)Nc2ccc(C)cc2)c1`, 56% (active).
Take `Cc1nn(C)c(C(=O)NC(=S)Nc2ccccc2Br)c1Cl`: the activity increase over dofetilide control, less the hit threshold is 27% (active).
For `Cc1cc(OCCN2CCCCCC2)ccc1[N+](=O)[O-]` the value was -3%; for `COc1ccc(CCNC(=O)C2CCCN(S(C)(=O)=O)C2)cc1` (stereo unspecified), -15%; for `S=c1nc(SCc2ccccc2)[nH]c2ccccc12`, 100% (active).
With `N#Cc1c(-c2ccc(Cl)cc2)cc(-c2cccs2)nc1SCC(=O)O` the figure was -22%; with `CC1CCN(S(=O)(=O)c2ccc3nc(N4CCN(c5ccccc5)CC4)ccc3c2)CC1`, -22%.
For `Cc1c(-c2ccccc2)sc2nc[nH]c(=S)c12` the value was 52% (active).
Regarding `CCOC(=O)C1CCN(C(=O)CCS(=O)(=O)c2ccc3c(c2)CCN3C(=O)CC)CC1`, the activity increase over dofetilide control, less the hit threshold is -17%.
With `Cc1ccc(NC(=S)NC(=O)c2cncc(Br)c2)cc1Cl` the figure was -13%.
For `CC1Cc2ccccc2N1C(=S)NC(=O)c1cccc(Br)c1` (stereo unspecified) the value was 77% (active); for `N#Cc1cc(-c2ccccc2)nnc1Oc1ccccc1`, -1%.
For the molecule `S=c1[nH]cnc2scc(-c3ccc(Cl)cc3)c12`, the activity increase over dofetilide control, less the hit threshold was 22% (active).
For `Cc1cccc(/C=N/n2c(COc3ccccc3)n[nH]c2=S)c1` the value was 1% (active); for `Cc1cc(NC(C)C)n2c(nc3ccccc32)c1C#N`, -18%.
With `O=C(CCc1nc(-c2ccccc2)no1)N1CCCC1` the figure was -20%; with `Oc1ccc(N=Nc2ccc3c(c2)OCCO3)c2ncccc12`, -4%; with `O=C(NC(C(=O)c1ccccc1)n1cnccc1=O)c1ccccc1` (stereo unspecified), -3%.
With `CSc1ccc(CNc2nc3ccccc3n3cnnc23)cc1` the figure was -20%; with `Cc1[nH]n(-c2ccccc2)c(=O)c1N=Nc1ccc(C(N)=O)cc1`, -23%.
Take `CCc1ccccc1NC(=O)CC1CS(=O)(=O)CC1CC(=O)Nc1ccccc1CC` (stereo unspecified): the activity increase over dofetilide control, less the hit threshold is -4%.
Take `Cc1ccc(C)c(OCc2cc(C(=O)N3CCNC(=O)C3)no2)c1`: the activity increase over dofetilide control, less the hit threshold is -7%.
With `CCOC(=O)c1sc(NC(=S)NC(=O)c2ccc(OC)cc2)nc1C` the figure was -2%; with `S=c1nc(C2CC2)[nH]c2ccccc12`, 34% (active); with `Cc1cc(-c2cccc(Br)c2)c(C#N)c(N)n1`, -15%.
On to `Cc1onc(-c2ccccc2Cl)c1C(=O)NC(=S)Nc1ccc(C(C)C)cc1`, for which the activity increase over dofetilide control, less the hit threshold is -20%.
For `Cn1ncc2c(NNC(=O)Cc3ccccc3)ncnc21` the value was -13%; for `CCOC(=O)c1c(C)cccc1OCC(N)=O`, -16%.
With `CC1CCN(C(=O)CSc2nnc(CNC(=O)c3ccco3)o2)CC1` the figure was -15%; with `CCOc1cc(N2CCOCC2)c(OCC)cc1NC(=O)Cn1nc(C)c([N+](=O)[O-])c1C`, 16% (active).
With `CC(=O)N1CCCc2cc(S(=O)(=O)NCc3ccc(C)cc3)ccc21` the figure was -1%; with `Cn1nnnc1SCC(=O)Nc1ccccn1`, 4% (active); with `O=C(Nc1nnc(SCC(=O)N2CCCCC2)s1)C1CCCCC1`, -18%.
In the case of `COc1ccc(S(=O)(=O)N2CCN(C(=O)CNC(=O)c3ccc4c(c3)OCO4)CC2)cc1`, the activity increase over dofetilide control, less the hit threshold is -11%.
For `O=C(CNC(=S)NC(=O)c1ccc(Br)o1)c1ccccc1` the value was -3%; for `C=CCn1c(SCC(=O)Nc2cccc(C)c2)nnc1-c1cnccn1`, -18%.
On to `CCC1(C)Cc2c(sc3nc(SC)[nH]c(=S)c23)CO1` (stereo unspecified), for which the activity increase over dofetilide control, less the hit threshold was 87% (active).
With `Clc1ccc(Nc2nc3cccnc3s2)cc1` the figure was -18%; with `CCCNS(=O)(=O)c1ccc(OCC(=O)Nc2ccc3c(c2)OCCO3)cc1`, -10%; with `CCOc1ccc(C(=O)N(CN2CCCC2=O)c2ccc(C)cc2)cc1`, 10% (active).
For `Cc1nc2ccccc2n1-c1ccccc1` the value was 3% (active).
For `COc1ccc(-c2ccc3c(N)c(C(=O)c4ccc(OC)c(OC)c4)sc3n2)cc1` the value was -9%; for `CC(C)c1ccc(OCC(=O)NN2C(=O)c3ccccc3C2=O)c(Br)c1`, -17%; for `CCOc1ccc(CCNC(=O)Nc2ccccc2C)cc1OCC`, -12%.
Turning to `CC(/C=C1\SC(=S)N(NS(=O)(=O)c2ccc(C)cc2)C1=O)=C\c1ccccc1`, the activity increase over dofetilide control, less the hit threshold is 7% (active).
With `Cc1ccc(-c2nc(CS(=O)(=O)CC(=O)NCCN3CCOCC3)c(C)o2)cc1`, the activity increase over dofetilide control, less the hit threshold is -13%.
Take `Cn1c(=O)c2sccc2n(Cc2cccc(Br)c2)c1=O`: the activity increase over dofetilide control, less the hit threshold was -11%.
For `Cc1ccc(N/C=C/C(=O)c2cccs2)cc1` the value was -15%; for `CC(C)(C)c1ccc(/C=C/C(=O)N2CCCCC2)cc1`, 5% (active).
For `Cc1ccc(Nc2nc(-c3ccncc3)cs2)cc1`, the activity increase over dofetilide control, less the hit threshold is -8%.
With `Nc1cc(=O)[nH]c(SCC(=O)N2CCCCC2)n1` the figure was -10%; with `CCOc1ccc(-n2c(C)c(C(C)=O)c3cc(O)ccc32)cc1`, -14%; with `COc1ccc(C(=O)CC(=O)C(=O)Nc2ccccc2)cc1`, 5% (active).
For `COc1ccc(C(=O)N2CCN(Cc3ccc4c(c3)OCO4)CC2)cc1[N+](=O)[O-]` the value was -7%; for `O=C(COc1ccccc1)Nc1ccc(F)cc1`, -27%.
Take `CCOC(=O)c1c(C)[nH]c(C)c1S(=O)(=O)N1CCCCC1`: the activity increase over dofetilide control, less the hit threshold was 4% (active).
With `O=c1c2ccccc2[nH]c(=S)n1CCC1=CCCCC1` the figure was 11% (active); with `c1ccc(-c2csc(Nc3ccc4c(c3)OCCO4)n2)cc1`, -17%; with `COc1ccc(-c2nc(-c3ccccn3)ncc2S(C)(=O)=O)cc1`, -15%.
Take `CC(C)OC(=O)CSc1nnc(C2CCCCC2)n1N`: the activity increase over dofetilide control, less the hit threshold is -15%.
With `Cc1ccc(NC2=CC(=O)OC(C)C2)cc1` (stereo unspecified) the figure was -4%; with `O=C1c2ccccc2C(=O)N1Cc1nc2ccccc2c(=O)n1CCCn1ccnc1`, -25%.
For `Cc1ccc(/C=C/C(=O)C2C(=O)c3ccccc3C2=O)cc1` the value was 42% (active); for `COc1cc(NS(=O)(=O)c2ccc(NC(=S)Nc3ccccc3)cc2)nc(OC)n1`, -26%.
For `NS(=O)(=O)c1ccc(NC(=S)NCc2cccs2)cc1` the value was -9%; for `O=c1cc(-c2c(F)c(F)c(F)c(F)c2F)oc2ccccc12`, 2% (active).
Regarding `O=C(c1n[nH]c2c1CCCC2)n1ccnc1`, the activity increase over dofetilide control, less the hit threshold was -2%.
With `CSc1nc(C)c2c(n1)N(c1ccc(C(C)C)cc1)CC2` the figure was -9%; with `CCCCCCC12CCC(C(=O)O)(CC1)CC2`, 14% (active).
In the case of `O=C(OCC(=O)N1CCOCC1)c1ccc(Cl)cc1[N+](=O)[O-]`, the activity increase over dofetilide control, less the hit threshold was -13%.
With `O=C(N/N=C/C(Cl)=C/c1ccc([N+](=O)[O-])cc1)C(=O)Nc1ccc(C(=O)O)cc1`, the activity increase over dofetilide control, less the hit threshold is -13%.
As for `O=C(/C=C/c1ccccc1)c1cc(Br)ccc(=O)c1O`, the activity increase over dofetilide control, less the hit threshold is 19% (active).
For `Cc1occc1C(=O)NNC(=S)NC(=O)COc1ccc(Cl)cc1Cl` the value was 100% (active).
For `COc1ccccc1/C=C1\SC(=S)N(NS(=O)(=O)c2ccc(C)cc2)C1=O` the value was -20%; for `COc1cc2c(cc1OC)CN(C(=O)c1sccc1C)CC2`, -13%; for `COc1ccc(C2N=C(c3ccccc3)C(C)(C)N2O)cc1` (stereo unspecified), -16%.
For `CCCCCn1c(=S)[nH]c2ncccc2c1=O` the value was 40% (active); for `CNC(=O)NC(=O)C(C)N1CCN(C/C=C/c2ccccc2)CC1` (stereo unspecified), -16%; for `Fc1cccc2sc(Nc3nc4c(F)cccc4s3)nc12`, 22% (active).
With `CCOc1ccc(C(=O)N/N=C/c2cc([N+](=O)[O-])cs2)cc1`, the activity increase over dofetilide control, less the hit threshold is 0%.
With `Cc1ccc2c(c1)c1nnc(SCC(=O)Nc3ccc(N(C)C)cc3)nc1n2CC(=O)O` the figure was -9%.
As to `C/C(=N\Nc1nc2ccccc2s1)c1ccc(Br)s1`, the activity increase over dofetilide control, less the hit threshold is -11%.
For `O=C(NC(=S)Nc1ccccn1)c1cc(-c2ccccc2)nc2ccccc12` the value was 1% (active); for `NC(=O)CSc1nc2ccccc2c(=O)n1CCc1ccccc1`, -8%.
For `O=S(=O)(Nc1ccc(O)c2ccccc12)c1ccc(F)cc1` the value was -58%; for `O=C(COc1ccccc1)NC(=S)Nc1ccc2c(c1)Cc1ccccc1-2`, -9%; for `Cc1ccc(Cc2c[nH]c(=S)s2)cc1`, 44% (active).
